# Experimental data: PubChem BioAssay (EPA / NIEHS)
# Results filed as inconclusive are left out. Activity calls are given as the source filed them. The calls were made as follows: active = hit-call score of the fitted dose curve at least 0.9, where 1 is the maximum; inconclusive = response in the unintended direction; inactive = score below 0.9.
# Tests used:
# [1] = target: guinea pig Sigma Receptor, Non-selective Binding, SIGMAR1 (gene 100135589) (UniProt Q60492); assay: NVS_OR_gSIGMA_NonSelective: NovaScreen (NVS) Nuclear Receptor Binding Assay for guinea pig Sigma Receptor, Non-selective Binding (AID 2283367)
# Sequence of guinea pig Sigma Receptor, Non-selective Binding, SIGMAR1 (gene 100135589) (Q60492 whole entry, looked up): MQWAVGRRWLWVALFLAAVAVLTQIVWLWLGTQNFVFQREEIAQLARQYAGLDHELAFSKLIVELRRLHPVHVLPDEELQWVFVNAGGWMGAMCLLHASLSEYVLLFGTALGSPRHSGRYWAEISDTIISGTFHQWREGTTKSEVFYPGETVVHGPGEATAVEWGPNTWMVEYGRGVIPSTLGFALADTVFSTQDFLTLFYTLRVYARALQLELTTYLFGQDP
# How it was run: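 Radioligand displacement on guinea pig brain membranes, read by filter-based scintillation counting 1 h after dosing. Loss of signal versus DMSO; initial duplicate single-point screen at 25 uM, actives followed in concentration series.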
# [2] = target: human Adenosine Transporter (Adot), SLC29A1 (gene 2030) (UniProt Q99808); assay: NVS_TR_hAdoT: NovaScreen (NVS) Transporter Assay for human Adenosine Transporter (Adot) (AID 2283368)
# Sequence of human Adenosine Transporter (Adot), SLC29A1 (gene 2030) (Q99808 whole entry, looked up): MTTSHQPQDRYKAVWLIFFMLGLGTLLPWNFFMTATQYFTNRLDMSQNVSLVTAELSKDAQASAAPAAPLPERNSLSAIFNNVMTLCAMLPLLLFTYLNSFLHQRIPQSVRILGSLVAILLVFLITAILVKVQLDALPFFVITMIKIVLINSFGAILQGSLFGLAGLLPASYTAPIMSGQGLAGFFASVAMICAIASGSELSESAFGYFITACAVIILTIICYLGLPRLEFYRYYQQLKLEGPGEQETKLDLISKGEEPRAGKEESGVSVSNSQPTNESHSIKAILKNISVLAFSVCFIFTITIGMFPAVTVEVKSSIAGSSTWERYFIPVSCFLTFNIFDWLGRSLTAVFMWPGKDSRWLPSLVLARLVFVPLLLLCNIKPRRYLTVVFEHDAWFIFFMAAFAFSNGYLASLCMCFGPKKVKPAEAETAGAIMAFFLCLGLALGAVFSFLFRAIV
# How it was run: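 U937-derived membranes, cell-free radioligand binding, filter scintillation 1 h after dosing. 25 uM duplicate screen; hits (e.g. 30% inhibition) run in concentration-response up to 50 uM; loss of signal versus DMSO.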
# [3] = system: guinea pig Dopamine Transporter (DAT), gene 100714898; assay: NVS_TR_gDAT: NovaScreen (NVS) Transporter Assay for guinea pig Dopamine Transporter (DAT) (AID 2283369);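 also: active compounds lower bound radioligand signal relative to DMSO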
# How it was run: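 Test chemicals were incubated 2 h with guinea pig striatal membranes and a radioligand; bound label was separated by filtration and counted. Screening ran at 25 uM, followed by concentration-response testing to a 50 uM maximum.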
# [4] = target: human Serotonin Transporter (SERT), SLC6A4 (gene 6532) (UniProt P31645); assay: NVS_TR_hSERT: NovaScreen (NVS) Transporter Assay for human Serotonin Transporter (SERT) (AID 2283372)
# How it was run: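 Radioligand binding to native SERT in human platelet membranes, read by filter-based scintillation counting 1 h after dosing. Primary screen in duplicate at 25 uM; actives followed up in concentration series; loss of signal versus DMSO baseline.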
# [5] = system: rat Norepinephrine Transporter (NET), gene 83511; assay: NVS_TR_rNET: NovaScreen (NVS) Transporter Assay for rat Norepinephrine Transporter (NET) (AID 2283373)
# How it was run: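 Rat forebrain membranes; radioligand binding measured by filter-based scintillation counting 1 hour after dosing. Loss of specific binding versus DMSO baseline scored; primary screen in duplicate at 25 uM, actives followed up in concentration series.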
# [6] = target: rat Serotonin Transporter (SERT), Slc6a4 (gene 25553) (UniProt P31652); assay: NVS_TR_rSERT: NovaScreen (NVS) Transporter Assay for rat Serotonin Transporter (SERT) (AID 2283375)
# How it was run: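 Steps: rat forebrain membranes dosed with chemical (25 uM duplicate primary; concentration series for actives); 1 h incubation; labelled ligand bound, filtered, counted by scintillation. Activity scored as signal loss vs DMSO.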
# PGR (gene 5241) = PGR (gene 5241) (UniProt P06401); assay: NVS_NR_hPR: NovaScreen (NVS) Nuclear Receptor Binding Assay for human Progestron Receptor (PR) (AID 2283360);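 also: active means loss of bound radioligand signal versus DMSO baseline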
# How it was run: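 Cell-free radioligand binding using receptor protein extracted from T47D cells, read by scintillation counting 18 hours after dosing. Loss of signal relative to DMSO baseline indicates displacement; primary screen single concentration 25 uM in duplicate, actives followed in concentration series.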
# [7] = target: Estrogen receptor beta (Homo sapiens) (UniProt Q92731); assay: OT_ER_ERbERb_0480: Odyssey Thera (OT) 8-hour HEK293T Protein-Complementation Assay for Estrogen Receptor-beta/-beta Homodimer (AID 2283357);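 also: active means signal gain over DMSO baseline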
# Sequence of Estrogen receptor beta (Homo sapiens) (Q92731 whole entry, looked up, the tested form may be a part): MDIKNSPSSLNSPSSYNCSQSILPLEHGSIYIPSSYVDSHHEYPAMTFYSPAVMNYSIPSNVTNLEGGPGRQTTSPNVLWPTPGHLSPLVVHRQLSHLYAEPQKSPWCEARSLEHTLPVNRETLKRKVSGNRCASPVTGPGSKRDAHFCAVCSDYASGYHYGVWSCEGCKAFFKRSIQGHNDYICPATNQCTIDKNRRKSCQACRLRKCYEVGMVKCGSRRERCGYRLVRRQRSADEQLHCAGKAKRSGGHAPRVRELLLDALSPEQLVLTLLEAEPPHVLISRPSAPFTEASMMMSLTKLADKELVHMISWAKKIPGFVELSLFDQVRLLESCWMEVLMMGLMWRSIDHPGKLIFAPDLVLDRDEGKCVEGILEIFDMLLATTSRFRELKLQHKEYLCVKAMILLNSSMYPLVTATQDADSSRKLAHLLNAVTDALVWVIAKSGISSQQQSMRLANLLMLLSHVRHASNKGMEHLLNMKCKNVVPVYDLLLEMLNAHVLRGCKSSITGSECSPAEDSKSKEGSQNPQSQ
# How it was run: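 Fluorescence intensity, nuclear for agonists and nuclear plus cytoplasmic for antagonists, was quantified by laser scanning cytometry versus vehicle after 8 h treatment. The cells were HEK293T stably carrying ER beta LBD fragment-complementation partners.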
# [8] = target: Estrogen receptor (Homo sapiens) + Estrogen receptor beta (Homo sapiens) (UniProt P03372+Q92731); assay: OT_ER_ERaERb_1440: Odyssey Thera (OT) 24-hour HEK293T Protein-Complementation Assay for Estrogen Receptor-alpha/-beta Homodimer (AID 2283356);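 also: heteromer of ER alpha and ER beta binding domains; hits raise reporter fluorescence and both agonists and antagonists give an increase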
# Sequence of Estrogen receptor (Homo sapiens) + Estrogen receptor beta (Homo sapiens) (P03372 whole entry, looked up, the tested form may be a part): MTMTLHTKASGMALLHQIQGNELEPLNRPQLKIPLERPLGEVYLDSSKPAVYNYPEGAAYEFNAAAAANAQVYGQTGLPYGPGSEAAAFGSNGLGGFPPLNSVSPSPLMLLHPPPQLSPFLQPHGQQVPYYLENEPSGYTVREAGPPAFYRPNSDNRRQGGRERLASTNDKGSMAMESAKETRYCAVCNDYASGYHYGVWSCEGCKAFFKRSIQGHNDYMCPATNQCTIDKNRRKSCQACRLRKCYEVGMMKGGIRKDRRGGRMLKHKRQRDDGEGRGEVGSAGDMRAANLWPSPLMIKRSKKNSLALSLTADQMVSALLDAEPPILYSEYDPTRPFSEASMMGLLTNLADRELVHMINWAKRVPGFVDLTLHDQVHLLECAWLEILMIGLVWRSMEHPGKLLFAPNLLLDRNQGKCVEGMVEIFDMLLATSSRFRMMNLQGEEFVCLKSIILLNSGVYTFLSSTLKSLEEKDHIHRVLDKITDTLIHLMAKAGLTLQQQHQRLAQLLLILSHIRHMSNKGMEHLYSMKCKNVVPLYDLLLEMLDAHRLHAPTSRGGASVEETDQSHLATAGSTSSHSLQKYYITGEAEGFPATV
# Sequence of Estrogen receptor (Homo sapiens) + Estrogen receptor beta (Homo sapiens) (Q92731 whole entry, looked up, the tested form may be a part): as the sequence (Q92731 whole entry, looked up, the tested form may be a part) above
# How it was run: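 Heterodimerisation of ERα (aa 310-547) and ERβ (aa 263-489) ligand binding domains was tracked as fluorescence gain in stably transfected HEK293T cells following 24 h dosing, normalised to DMSO controls.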
# [9] = target: Glucocorticoid receptor (Homo sapiens) (UniProt P04150); assay: NVS_NR_hGR: NovaScreen (NVS) Nuclear Receptor Binding Assay for human Glucocorticoid Receptor (GR) (AID 2283363);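 also: activity is loss of specific radioligand binding signal relative to DMSO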
# Sequence of Glucocorticoid receptor (Homo sapiens) (P04150 whole entry, looked up): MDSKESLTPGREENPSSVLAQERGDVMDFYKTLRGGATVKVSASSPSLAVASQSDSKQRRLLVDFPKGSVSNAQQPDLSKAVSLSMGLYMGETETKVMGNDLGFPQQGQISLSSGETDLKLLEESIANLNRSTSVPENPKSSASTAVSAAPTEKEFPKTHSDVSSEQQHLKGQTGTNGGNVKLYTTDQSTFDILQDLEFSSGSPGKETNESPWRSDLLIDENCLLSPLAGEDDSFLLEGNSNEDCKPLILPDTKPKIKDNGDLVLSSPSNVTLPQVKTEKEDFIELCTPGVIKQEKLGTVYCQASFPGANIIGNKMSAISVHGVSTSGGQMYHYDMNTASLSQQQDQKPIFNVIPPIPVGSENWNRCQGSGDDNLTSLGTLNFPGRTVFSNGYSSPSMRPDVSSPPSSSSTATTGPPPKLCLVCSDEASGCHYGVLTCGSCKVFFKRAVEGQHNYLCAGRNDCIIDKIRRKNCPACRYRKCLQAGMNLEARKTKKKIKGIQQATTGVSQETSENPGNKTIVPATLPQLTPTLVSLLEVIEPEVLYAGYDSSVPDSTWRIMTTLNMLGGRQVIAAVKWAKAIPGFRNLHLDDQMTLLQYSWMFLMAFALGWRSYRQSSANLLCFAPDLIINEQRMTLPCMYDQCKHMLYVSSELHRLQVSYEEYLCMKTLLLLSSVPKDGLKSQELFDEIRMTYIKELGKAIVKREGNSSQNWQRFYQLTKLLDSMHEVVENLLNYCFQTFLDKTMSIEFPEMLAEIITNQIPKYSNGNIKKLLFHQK
# How it was run: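 Cell-free radioligand displacement assay on extracted human GR, read 16 h after dosing by filter-based scintillation counting. Screened in duplicate at 25 uM, then concentration series for actives; loss of signal versus DMSO baseline.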
# [10] = target: human Dopamine Transporter (DAT), SLC6A3 (gene 6531) (UniProt Q01959); assay: NVS_TR_hDAT: NovaScreen (NVS) Transporter Assay for human Dopamine Transporter (DAT) (AID 2283374);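 also: activity means loss of bound radioligand signal relative to DMSO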
# Sequence of human Dopamine Transporter (DAT), SLC6A3 (gene 6531) (Q01959 whole entry, looked up): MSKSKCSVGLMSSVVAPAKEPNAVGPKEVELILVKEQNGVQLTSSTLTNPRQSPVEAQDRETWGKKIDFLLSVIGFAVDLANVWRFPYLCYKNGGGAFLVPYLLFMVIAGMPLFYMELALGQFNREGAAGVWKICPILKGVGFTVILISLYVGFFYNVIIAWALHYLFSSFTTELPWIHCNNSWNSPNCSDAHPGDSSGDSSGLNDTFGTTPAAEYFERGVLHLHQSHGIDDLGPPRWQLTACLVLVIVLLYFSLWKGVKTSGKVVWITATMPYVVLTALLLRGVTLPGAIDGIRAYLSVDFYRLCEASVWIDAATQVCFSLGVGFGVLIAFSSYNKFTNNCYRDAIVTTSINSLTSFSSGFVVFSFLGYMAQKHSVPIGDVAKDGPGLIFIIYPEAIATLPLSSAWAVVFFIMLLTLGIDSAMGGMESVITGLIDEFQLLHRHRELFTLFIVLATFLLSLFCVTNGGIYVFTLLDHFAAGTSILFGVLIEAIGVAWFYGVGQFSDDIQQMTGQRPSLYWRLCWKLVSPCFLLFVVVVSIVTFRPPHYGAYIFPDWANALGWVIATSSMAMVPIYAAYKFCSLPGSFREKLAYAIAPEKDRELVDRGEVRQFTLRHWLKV
# How it was run: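 Cell-free radioligand displacement binding at human DAT, 1 h after dosing, with filtration and scintillation counting. Primary screen in duplicate at 25 uM, actives then in concentration series. Loss of bound signal versus DMSO scored.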
# [11] = target: human Thyroid Receptor Alpha (TRa), THRA (gene 7067) (UniProt P10827); assay: NVS_NR_hTRa_Antagonist: NovaScreen (NVS) Nuclear Receptor Binding Assay for human Thyroid Receptor Alpha Antagonism (TRa) (AID 2283362)
# Sequence of human Thyroid Receptor Alpha (TRa), THRA (gene 7067) (P10827 whole entry, looked up): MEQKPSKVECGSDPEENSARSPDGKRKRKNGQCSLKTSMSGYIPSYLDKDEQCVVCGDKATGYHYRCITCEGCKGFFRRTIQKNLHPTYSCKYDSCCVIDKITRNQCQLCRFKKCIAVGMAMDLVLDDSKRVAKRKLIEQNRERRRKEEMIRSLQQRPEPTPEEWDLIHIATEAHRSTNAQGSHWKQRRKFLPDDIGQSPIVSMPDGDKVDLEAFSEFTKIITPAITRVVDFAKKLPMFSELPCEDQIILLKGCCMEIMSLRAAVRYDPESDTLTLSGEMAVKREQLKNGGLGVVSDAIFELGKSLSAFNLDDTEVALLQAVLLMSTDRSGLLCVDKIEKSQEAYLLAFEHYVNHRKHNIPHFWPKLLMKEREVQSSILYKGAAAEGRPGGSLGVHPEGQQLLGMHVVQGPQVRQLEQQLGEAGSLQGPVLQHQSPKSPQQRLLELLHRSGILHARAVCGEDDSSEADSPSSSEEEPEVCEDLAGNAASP
# How it was run: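 Chemicals were first screened in duplicate at 25 uM, then actives were retested in concentration series. Binding to the extracted receptor was measured 1 h after dosing by AlphaLISA chemiluminescence, with decreased signal versus DMSO scored as activity.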
# [12] = target: Peroxisome proliferator-activated receptor gamma (Homo sapiens) (UniProt P37231); assay: NVS_NR_hPPARg: NovaScreen (NVS) Nuclear Receptor Binding Assay for human Peroxisome Proliferator-activated Receptor gamma (PPARg) (AID 2283370)
# Sequence of Peroxisome proliferator-activated receptor gamma (Homo sapiens) (P37231 whole entry, looked up): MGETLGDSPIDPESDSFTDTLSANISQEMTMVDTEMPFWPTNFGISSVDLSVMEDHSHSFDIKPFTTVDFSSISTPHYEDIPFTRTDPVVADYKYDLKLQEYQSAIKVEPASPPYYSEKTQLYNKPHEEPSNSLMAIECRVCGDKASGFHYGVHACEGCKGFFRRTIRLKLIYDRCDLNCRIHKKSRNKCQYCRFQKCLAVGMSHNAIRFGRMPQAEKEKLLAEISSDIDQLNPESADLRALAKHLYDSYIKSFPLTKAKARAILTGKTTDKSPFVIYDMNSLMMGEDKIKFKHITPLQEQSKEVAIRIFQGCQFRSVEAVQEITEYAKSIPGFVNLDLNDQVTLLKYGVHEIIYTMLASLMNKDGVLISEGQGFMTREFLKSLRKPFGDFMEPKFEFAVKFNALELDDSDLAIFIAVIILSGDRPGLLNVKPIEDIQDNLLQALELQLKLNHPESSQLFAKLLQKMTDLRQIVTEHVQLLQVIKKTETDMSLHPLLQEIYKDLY
# How it was run: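 Fluorescence polarization measures competitive binding to extracted PPARg in a cell-free format. Reading is taken at 2 h; activity is signal loss relative to DMSO. Screening at 25 uM in duplicate preceded confirmatory dose series.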
# [13] = target: Nuclear receptor subfamily 1 group I member 2 (Homo sapiens) (UniProt O75469); assay: NVS_NR_hPXR: NovaScreen (NVS) Nuclear Receptor Binding Assay for human Pregnane X Receptor (PXR) (AID 2283365);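 also: a drop in FRET signal versus DMSO baseline means the compound binds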
# Sequence of Nuclear receptor subfamily 1 group I member 2 (Homo sapiens) (O75469 whole entry, looked up): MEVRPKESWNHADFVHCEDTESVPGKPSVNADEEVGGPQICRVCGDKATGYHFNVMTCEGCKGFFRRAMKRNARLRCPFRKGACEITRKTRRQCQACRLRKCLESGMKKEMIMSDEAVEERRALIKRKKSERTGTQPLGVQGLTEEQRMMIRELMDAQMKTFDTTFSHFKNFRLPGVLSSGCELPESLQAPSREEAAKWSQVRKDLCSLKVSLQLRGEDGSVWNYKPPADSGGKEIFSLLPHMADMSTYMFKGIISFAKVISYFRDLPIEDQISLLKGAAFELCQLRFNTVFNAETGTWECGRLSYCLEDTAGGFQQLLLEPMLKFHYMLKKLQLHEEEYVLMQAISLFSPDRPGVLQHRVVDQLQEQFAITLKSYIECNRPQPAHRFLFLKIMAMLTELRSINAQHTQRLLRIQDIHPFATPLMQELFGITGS
# How it was run: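 Binding was measured by time-resolved fluorescence resonance energy transfer after a 2 h exposure of extracted human PXR protein without cells. Compounds were first tested at 25 uM in duplicate, with concentration series for actives; DMSO defined baseline.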
# [14] = target: Retinoic acid receptor alpha (Homo sapiens) (UniProt P10276); assay: NVS_NR_hRARa_Agonist: NovaScreen (NVS) Nuclear Receptor Binding Assay for human Retinoic Acid Alpha Receptor Agonism (RAR) (AID 2283361)
# How it was run: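 Cell-free TR-FRET binding readout with extracted receptor protein, read 2 hours after dosing; gain-of-signal fitted relative to DMSO. Screened in duplicate at 25 uM, actives then run in concentration-response.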
structure (smiles),measurement,setting,value
O=C1c2ccccc2C(=O)N1CCc1noc(-c2ccc(CN3CCCCCC3)s2)n1,AC50,[1],6.76 µM (active)
same,AC50,[2],21.1 µM (active)
same,AC50,[3],13.9 µM (active)
same,outcome,[4],inactive
same,AC50,[5],7.26 µM (active)
same,AC50,[6],9.05 µM (active)
CCCCCCCCN(C)CCCCCCCC,outcome,PGR (gene 5241),inactive
same,AC50,[1],0.212 µM (active)
CN1C(=O)CC[C@H]1c1cccnc1,outcome,[7],inactive
same,outcome,PGR (gene 5241),inactive
CCCCOC(=O)CC(CC(=O)OCCCC)(OC(C)=O)C(=O)OCCCC,outcome,[7],inactive
CCOC(=O)O[C@H](C)OC(=O)c1ccc2c(c1)cc(C(=O)NC1CCN(C(C)C)CC1)n2Cc1cc(-c2ccc(Cl)s2)on1,outcome,[8],inactive
same,outcome,[7],inactive
same,AC50,[9],4.59 µM (active)
same,AC50,[1],0.226 µM (active)
same,AC50,[3],13.8 µM (active)
same,outcome,[4],inactive
same,AC50,[5],15.5 µM (active)
same,AC50,[10],3.21 µM (active)
CCCCCCCCCCCO,outcome,[8],inactive
same,outcome,[7],inactive
same,AC50,[11],28.4 µM (active)
CCCCCCCCCCCC[N+](C)(C)C,outcome,[7],inactive
same,AC50,[1],0.123 µM (active)
same,outcome,[2],inactive
same,AC50,[3],25 µM (active)
same,outcome,[12],inactive
same,AC50,[10],10.5 µM (active)
same,AC50,[6],13.7 µM (active)
Oc1ccccc1,outcome,[13],inactive
Clc1cc(Cl)c2c(c1)N=C1CCCCCN1C2,outcome,PGR (gene 5241),inactive
same,AC50,[1],0.542 µM (active)
same,AC50,[5],4.16 µM (active)
same,AC50,[10],4.92 µM (active)
CCCCCCCCOC(=O)c1cc(O)c(O)c(O)c1,AC50,[8],13 µM (active)
same,AC50,[7],12.4 µM (active)
same,AC50,[9],1.14 µM (active)
same,AC50,[2],22.2 µM (active)
same,AC50,[12],25 µM (active)
same,AC50,[10],19.9 µM (active)
O=C1O[C@H]([C@@H](O)CO)C(O)=C1O,outcome,[7],inactive
same,outcome,[12],inactive
c1ccc2ccccc2c1,outcome,[14],inactive
same,outcome,[12],inactive
CC(C)(c1cc(Br)c(O)c(Br)c1)c1cc(Br)c(O)c(Br)c1,outcome,[7],inactive
same,AC50,PGR (gene 5241),23.9 µM (active)
same,AC50,[9],4.97 µM (active)
Cc1ncc(CO)c(CO)c1O,AC50,PGR (gene 5241),16.9 µM (active)
CO[C@H]1/C=C/O[C@@]2(C)Oc3c(C)c(O)c4c(O)c(c(/C=N/N5CCN(C)CC5)c(O)c4c3C2=O)NC(=O)/C(C)=C\C=C\[C@H](C)[C@H](O)[C@@H](C)[C@@H](O)[C@@H](C)[C@H](OC(C)=O)[C@@H]1C,outcome,[7],inactive
CCO[Si](CCCNC(N)=O)(OCC)OCC,outcome,[8],inactive
same,outcome,[7],inactive
same,outcome,[14],inactive
O=C1CCC(C2CCCCC2)CC1,outcome,[7],inactive
same,outcome,[11],inactive
same,outcome,[13],inactive
same,AC50,[1],25 µM (active)
same,outcome,[12],inactive
O=C=NCCCCCCN=C=O,outcome,[8],inactive
same,AC50,[10],16.3 µM (active)
